Measurements from PubChem BioAssay (NCATS).
Inconclusive results are not listed. Active and inactive are the calls of the source. Unless noted, calls come from the whole dose curve; as a rule, active = well fitted curve in either direction with a large enough effect (not every such curve was filed as active); inconclusive = small, poorly fitted or top-dose-only effect, or another doubt; inactive = flat fitted curve, though single readings scatter.

Columns and labels:
[1] = AP1 Signaling Pathway (AID 357);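 note: ME-180 reporter cells stimulated with EGF at its EC50 level; % is set by controls: 0 for no effect and ±100 for the full control effect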
Procedure, shortened: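 Cells are seeded overnight, exposed to compound titrations and an EC50 level of EGF for 5 hours at 37 °C, then loaded with CCF4 dye for 2.5 hours. Beta-lactamase activity under the AP-1 element is read as a blue/green ratio.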

[2] = target: Cytochrome P450 1A2 (Homo sapiens) (UniProt P05177); assay: p450-cyp1a2 (AID 410; calls by dose curve; note: potency is the fitted concentration of half-maximal effect;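 for activity change, negative = inhibition: -100% = full effect of reference inhibitor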)
Procedure, shortened: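 20nM CYP1A2 with 100uM Luciferin-ME (at Km) in 100mM KPO4; compound preincubated 10 min, NADPH regeneration added, 60 min at room temperature. Luciferin quantified by luminescence after detection reagent; normalized to 57 uM furafylline.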

[3] = NFAT Signaling Pathway (AID 444); conditions: Jurkat NFAT-bla M1, carbachol, beta-lactamase ratio, 5 h; at 17.2 µM (top of the series) unless noted;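 note: carbachol stimulus at about its EC50 of 1 µM final; % is set by controls: 0 for no effect and ±100 for the full control effect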
Procedure, shortened: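 Jurkat cells carrying an NFAT-driven β-lactamase reporter and co-transfected muscarinic M1 receptor were treated with compound plus carbachol (1 uM final, an EC50 level) for 5 h at 37 °C. CCF4 loading followed for 1 h at RT; 460/530 nm ratio gave %activity.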

[4] = Stat Signaling Pathway (AID 446);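 note: ME-180 cervical cancer cells given 40 pM IL-6 alongside compound; SIE-controlled beta-lactamase reporter measured as 460/530 nm FRET emission ratio; % is set by controls: 0 for no effect and ±100 for the full control effect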
Procedure, shortened: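 IL-6/STAT signaling read in ME-180 cells via an SIE beta-lactamase reporter. Stimulus was 40 pM IL-6 (its AC50) for 5 hrs, so both activation and inhibition register.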

[5] = target: Glucocorticoid receptor (Homo sapiens) (UniProt P04150); assay: GR-GFP Redistribution (AID 450;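 active = compounds whose dose series gives a full or clear partial fitted curve of increased nuclear translocation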; note: potency is the fitted concentration of half-maximal effect); conditions: U2OS GR-GFP nuclear translocation, laser cytometry, 2 h
[6] = target: Glucocorticoid receptor (Homo sapiens) (UniProt P04150); assay: GR-EFC Redistribution (AID 451; calls by dose curve; note: potency is the fitted concentration of half-maximal effect); conditions: CHO-K1 GR-EFC translocation, beta-gal luminescence, 2 h
Procedure, shortened: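 CHO-K1 cells stably expressing nuclear-localized β-gal enzyme acceptor and GR fused C-terminally to the enzyme donor fragment; ligand-driven nuclear translocation restores β-gal by complementation. Compounds titrated up to 46 uM final, 2 h at 37 °C; luminescence read.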

[7] = target: 3',5'-cyclic-AMP phosphodiesterase 4B (Homo sapiens) (UniProt Q07343); assay: qHTS Assay for Inhibitors of PDE-IV (AID 607; active = well fitted activation curve with a large enough effect in the main read-out, with a control signal flat, not every such curve was filed as active; note: % of control where 0% means no effect)
Procedure, shortened: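 Live HEK293 cells with a modified cyclic nucleotide-gated (CNG) channel report intracellular cAMP via membrane-potential dye fluorescence (ex 535/em 590 nm). Endogenous PDE-IV was targeted. Compounds were tested at up to 22.9 uM final; RO 20-1724 100 uM served as control.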

[8] = target: Mitogen-activated protein kinase 10 (Mus musculus) (UniProt Q61831); assay: JNK3 AlphaScreen Assay (AID 530);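 note: kinase came from lysate of stimulated human HepG2 cells; signal reports phosphorylation of biotinylated GST-cJun 1-79 at Ser73 with 10 µM ATP; % is set by controls: 0 for no effect and ±100 for the full control effect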
Procedure, shortened: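 Inhibitors reduce antibody binding to phosphorylated biotin-cJun, lowering AlphaScreen luminescence. Lysates from HepG2 cells pre-activated by IL-1beta plus TNF-alpha supplied JNK3; compounds were titrated.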

[9] = Cell Viability - BJ (AID 421; calls by dose curve;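 note: potency is the fitted concentration of half-maximal effect; cells exposed to compound for 40 hours at 37 °C before readout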); conditions: BJ fibroblast viability, qHTS
Procedure, shortened: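 Quantitative HTS: ATP depletion in BJ cells after 40 hr compound exposure in complete culture medium, detected with CellTiter-Glo; AC50 from standard Hill fits.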

[10] = Cell Viability - Hek293 (AID 427;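 active = compounds whose dose-response curve shows a full or clear partial loss of cell viability, called from curve shape rather than a numeric limit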;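 note: potency is the fitted concentration of half-maximal effect; cells exposed to compound for 40 hours at 37 °C before reading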); conditions: qHTS
Procedure, shortened: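 AC50 values derive from Hill-modelled concentration-response of ATP-based luminescence, normalized between DMSO-only and 100 uM tamoxifen controls. Cells were exposed in complete culture medium for 40 hr at 37 °C before detection.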

[11] = Cell Viability - HepG2 (AID 433; calls by dose curve;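 note: potency is the fitted concentration of half-maximal effect; potency for ATP loss meaning cytotoxicity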); conditions: qHTS
Procedure, shortened: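 Read-out is luciferase-based quantitation of cellular ATP as a measure of viable HepG2 cells after 40 h treatment at 37 °C. Signal decrease is scaled between DMSO-only and 100 uM tamoxifen controls, with AC50 fitted by the Hill equation.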

[12] = Cell Viability - MRC5 (AID 434; calls by dose curve;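 note: potency is the fitted concentration of half-maximal effect; potency reflects cytotoxicity seen as loss of intracellular ATP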); conditions: MRC5 lung fibroblast viability, qHTS
Procedure, shortened: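 MRC5 normal human lung fibroblasts (1500/well) were treated with compounds for 40 hr at 37 °C in complete medium, and viable cells were measured as intracellular ATP by CellTiter-Glo luminescence. AC50 came from Hill fits, normalized to DMSO and 100 uM tamoxifen.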

[13] = Cell Viability - SK-N-SH (AID 435; calls by dose curve;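 note: potency is the fitted concentration of half-maximal effect; compound exposure lasted 40 h at 37 °C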); conditions: SK-N-SH neuroblastoma cell viability qHTS
Procedure, shortened: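 Luminescent ATP signal served as the viability read-out after 40 hours of compound treatment of human neuroblastoma SK-N-SH cells. Concentration-response data, scaled between DMSO and 100 uM tamoxifen, gave AC50 values by standard Hill modeling.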

[14] = Cell Viability - NIH 3T3 (AID 541; active = well fitted curve in the direction sought with a large enough effect; an effect the other way counts as inactive or inconclusive; note: nearly all actives have a fitted effect of over 25% in size; note: potency is the fitted concentration of half-maximal effect;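 for activity change, negative = cytotoxicity: plate controls were DMSO alone for no effect and tamoxifen positive control for full effect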); conditions: NIH 3T3 cell viability, qHTS; activity change, negative = cytotoxicity: at 92.2 µM (top of the series)
Procedure, shortened: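 Mouse NIH 3T3 fibroblasts, 1000 cells/well, rested 5 hr at 37 °C, then exposed to compound for 40 hr at 37 °C in complete medium. Viability read as intracellular ATP by CellTiter-Glo luminescence; AC50 from Hill-equation fits of concentration-response data.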

[15] = Cell Viability - HUV-EC-C (AID 542; active = well fitted curve in the direction sought with a large enough effect; an effect the other way counts as inactive or inconclusive; note: % is set by controls: 0 for no effect and ±100 for the full control effect; nearly all actives have a fitted effect of over 35% in size)
Procedure, shortened: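 HUV-EC-C human vascular endothelial cells, 1000/well, exposed to compound for 40 hr at 37 °C in complete medium. Intracellular ATP was read by CellTiter-Glo luminescence. AC50 came from Hill-equation fits of concentration-response data.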

[16] = Cell Viability - H-4-II-E (AID 543; active = well fitted curve in the direction sought with a large enough effect; an effect the other way counts as inactive or inconclusive; note: nearly all actives have a fitted effect of over 35% in size; note: potency is the fitted concentration of half-maximal effect)
Procedure, shortened: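 Rat hepatoma H-4-II-E cells, 1500 per well, treated 40 h at 37 °C in complete medium. Cellular ATP read by CellTiter-Glo luminescence; AC50 from Hill fits of concentration-response.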

[17] = Cell Viability - SH-SY5Y (AID 544; active = well fitted curve in the direction sought with a large enough effect; an effect the other way counts as inactive or inconclusive;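 note: 0% = DMSO alone and -100% = 100 µM tamoxifen; nearly all actives have a fitted effect of over 55% in size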)
Procedure, shortened: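 SH-SY5Y human neuroblastoma cells (1500/well) incubated 5 h, then compound-treated 40 h at 37 °C in complete medium. Viability read as intracellular ATP by CellTiter-Glo luminescence after 20 min; AC50 from Hill-equation fits of qHTS concentration-response.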

[18] = Cell Viability - Renal Proximal Tubule (AID 545; active = well fitted curve in the direction sought with a large enough effect; an effect the other way counts as inactive or inconclusive;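 note: 0% = DMSO only and -100% = 100 µM tamoxifen; nearly all actives have a fitted effect of over 40% in size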); conditions: renal proximal tubule cells viability, primary cells of rat origin; at 91.7 µM (top of the series)
Procedure, shortened: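 Luminescent ATP signal (CellTiter-Glo) served as the viability read-out after 40 hr compound exposure of freshly isolated rat proximal tubule cells at 37 °C. Concentration-dependent ATP loss was fitted with the Hill equation to give AC50.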

[19] = Cell Viability - N2a (AID 540; active = well fitted curve in the direction sought with a large enough effect; an effect the other way counts as inactive or inconclusive;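 note: plate controls were DMSO alone for no effect and tamoxifen control for full effect; nearly all actives have a fitted effect of over 45% in size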); conditions: N2a mouse neuroblastoma cell viability; at 92.2 µM (top of the series)
Procedure, shortened: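 Mouse neuroblastoma N2a cells, 1500/well, exposed to compounds 40 h at 37 °C in complete medium. Viability measured as cellular ATP by CellTiter-Glo luminescence; AC50 from Hill fits of concentration-response.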

Chain of Glucocorticoid receptor (Homo sapiens) (P04150 whole entry, looked up, the tested form may be a part): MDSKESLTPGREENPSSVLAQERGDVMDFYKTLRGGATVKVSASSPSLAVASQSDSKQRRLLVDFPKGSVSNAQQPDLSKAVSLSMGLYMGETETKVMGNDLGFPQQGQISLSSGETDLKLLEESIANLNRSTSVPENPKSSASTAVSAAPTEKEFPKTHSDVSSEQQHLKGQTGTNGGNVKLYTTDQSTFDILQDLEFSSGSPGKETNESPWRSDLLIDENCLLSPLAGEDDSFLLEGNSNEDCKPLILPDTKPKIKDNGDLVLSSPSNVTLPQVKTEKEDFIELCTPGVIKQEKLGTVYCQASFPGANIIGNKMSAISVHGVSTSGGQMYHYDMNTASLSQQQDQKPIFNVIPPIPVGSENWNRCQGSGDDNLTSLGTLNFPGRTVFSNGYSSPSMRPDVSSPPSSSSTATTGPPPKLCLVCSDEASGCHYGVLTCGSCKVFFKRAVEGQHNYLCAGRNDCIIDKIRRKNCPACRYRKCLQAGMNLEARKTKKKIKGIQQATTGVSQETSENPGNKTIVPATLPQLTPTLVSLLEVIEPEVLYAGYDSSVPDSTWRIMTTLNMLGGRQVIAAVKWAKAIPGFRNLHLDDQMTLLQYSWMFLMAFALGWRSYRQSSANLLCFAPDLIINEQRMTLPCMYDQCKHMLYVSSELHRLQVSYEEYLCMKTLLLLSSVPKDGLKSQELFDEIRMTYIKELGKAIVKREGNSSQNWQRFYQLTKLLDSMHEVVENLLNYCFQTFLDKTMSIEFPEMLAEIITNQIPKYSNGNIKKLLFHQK
Chain of 3',5'-cyclic-AMP phosphodiesterase 4B (Homo sapiens) (Q07343 whole entry, looked up): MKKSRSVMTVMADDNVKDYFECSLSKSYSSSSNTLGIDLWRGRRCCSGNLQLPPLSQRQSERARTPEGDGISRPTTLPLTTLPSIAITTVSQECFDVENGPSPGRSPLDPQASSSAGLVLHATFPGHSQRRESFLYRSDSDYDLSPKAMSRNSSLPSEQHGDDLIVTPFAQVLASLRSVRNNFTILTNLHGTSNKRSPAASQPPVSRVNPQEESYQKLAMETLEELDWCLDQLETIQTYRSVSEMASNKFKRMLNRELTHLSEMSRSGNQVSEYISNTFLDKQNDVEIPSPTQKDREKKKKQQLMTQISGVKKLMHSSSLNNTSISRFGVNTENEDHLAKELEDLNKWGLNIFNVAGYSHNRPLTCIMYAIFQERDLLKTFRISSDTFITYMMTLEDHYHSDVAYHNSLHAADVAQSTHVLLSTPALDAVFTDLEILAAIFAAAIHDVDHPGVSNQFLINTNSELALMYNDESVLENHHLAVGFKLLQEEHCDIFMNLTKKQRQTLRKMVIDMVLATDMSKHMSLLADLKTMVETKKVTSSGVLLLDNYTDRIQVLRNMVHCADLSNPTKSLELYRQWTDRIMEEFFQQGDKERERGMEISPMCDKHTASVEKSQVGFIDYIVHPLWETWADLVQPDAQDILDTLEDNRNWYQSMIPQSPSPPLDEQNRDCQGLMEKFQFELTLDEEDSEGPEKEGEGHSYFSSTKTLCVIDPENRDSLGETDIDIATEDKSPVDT
Chain of Cytochrome P450 1A2 (Homo sapiens) (P05177 whole entry, looked up): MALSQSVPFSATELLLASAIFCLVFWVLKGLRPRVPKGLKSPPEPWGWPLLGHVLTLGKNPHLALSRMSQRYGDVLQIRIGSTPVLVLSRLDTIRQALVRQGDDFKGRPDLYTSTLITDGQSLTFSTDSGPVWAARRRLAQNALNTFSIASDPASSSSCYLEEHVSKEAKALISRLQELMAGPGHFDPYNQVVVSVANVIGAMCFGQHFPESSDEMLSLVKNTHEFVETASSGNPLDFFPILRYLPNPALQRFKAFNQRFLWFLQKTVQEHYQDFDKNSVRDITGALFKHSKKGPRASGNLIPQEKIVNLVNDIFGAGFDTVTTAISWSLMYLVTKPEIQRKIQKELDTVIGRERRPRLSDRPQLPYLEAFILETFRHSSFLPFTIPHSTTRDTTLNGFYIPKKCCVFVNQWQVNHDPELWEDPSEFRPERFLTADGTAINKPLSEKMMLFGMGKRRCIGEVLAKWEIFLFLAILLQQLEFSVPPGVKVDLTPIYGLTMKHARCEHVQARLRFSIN

COc1cc(S(C)=O)ccc1-c1nc2ncccc2[nH]1 (configuration not stated)
active: Potency [2] 0.251 µM
inactive: outcome [1] | activity change, negative = inhibition [3] 21.1% | outcome [4] | Potency [5] > 20.6 µM | Potency [6] > 20.6 µM | outcome [7]

O=C1NCCN1c1ncc([N+](=O)[O-])s1
inactive: outcome [1] | activity change, negative = inhibition [3] -7.97% | outcome [4] | Potency [5] > 20.6 µM | Potency [6] > 20.6 µM | outcome [8] | outcome [7]

CN(CCO)CC(O)Cn1cnc2c1c(=O)n(C)c(=O)n2C (configuration not stated) (tested in a mixture with another compound)
inactive: outcome [1] | activity change, negative = inhibition [3] -24.9% | outcome [4]

CCCCC(=O)O[C@H]1CC[C@H]2[C@@H]3CCc4cc(O)ccc4[C@H]3CC[C@]12C
inactive: outcome [1] | outcome [4] | Potency [5] > 20.6 µM

Oc1ccc(/C=C/c2cc(O)cc(O)c2)cc1
inactive: outcome [1] | Potency [9] > 92 µM | Potency [10] 52.8 µM | Potency [11] > 92 µM | Potency [12] > 92 µM | Potency [13] > 92 µM | outcome [4] | outcome [8] | Potency [15] | Potency [17] | activity change, negative = cytotoxicity [18] -14.2%
active: Potency [14] 31.6 µM | Potency [16] 31.6 µM

Nc1ccc(N=Nc2ccccc2)c(N)n1
inactive: Potency [9] > 92 µM | Potency [10] > 92 µM | Potency [11] > 92 µM | Potency [12] > 92 µM | Potency [13] > 92 µM | activity change, negative = inhibition [3] -10% | outcome [4] | Potency [5] > 20.6 µM | Potency [6] > 20.6 µM | activity change, negative = cytotoxicity [19] -30.4% | activity change, negative = cytotoxicity [18] -20% | outcome [7]

Cc1cc(C)c(NC(=O)C[C@H](CC(=O)O)c2cccc3ccccc23)c(C(=O)N2CCC3(CCCC3)CC2)c1
inactive: outcome [1] | Potency [2] | activity change, negative = inhibition [3] -7.66% [at 38 µM] | outcome [4] | Potency [5] > 46 µM | Potency [6] > 46 µM | outcome [8] | outcome [7]

CCCCC
inactive: Potency [9] > 92 µM | Potency [10] > 92 µM | Potency [11] > 92 µM | Potency [12] > 92 µM | Potency [13] > 92 µM | outcome [8] | activity change, negative = cytotoxicity [19] 6.23% | activity change, negative = cytotoxicity [14] -10.6% | Potency [15] | Potency [16] | Potency [17] | activity change, negative = cytotoxicity [18] 5.08%

CCc1cn([C@H]2C[C@H](O)[C@@H](CO)O2)c(=O)[nH]c1=O
inactive: outcome [1] | activity change, negative = inhibition [3] 23.4% | outcome [4] | Potency [5] > 20.6 µM

O=C(O)Cc1nn(Cc2ccc(Br)cc2F)c(=O)c2ccccc12
inactive: outcome [8]
active: Potency [2] 31.6 µM

C[C@]12CC[C@@H]3c4ccc(OC(=O)c5ccccc5)cc4CC[C@H]3[C@@H]1CC[C@@H]2O
inactive: outcome [1]

CC1(C)S[C@@H]2[C@H](NC(=O)C3(N)CCCCC3)C(=O)N2[C@H]1C(=O)O
inactive: outcome [1] | activity change, negative = inhibition [3] -19.8% | outcome [4] | Potency [5] > 20.6 µM | Potency [6] > 20.6 µM | outcome [8] | outcome [7]

CN1CCc2c(c3ccccc3n2Cc2ccccc2)C1
active: Potency [2] 5.01 µM
inactive: outcome [1] | outcome [4] | outcome [8]

[O-][N+](=Nc1ccccc1)c1ccccc1
inactive: Potency [9] > 92 µM | Potency [10] > 92 µM | Potency [11] > 92 µM | Potency [12] > 92 µM | Potency [13] > 92 µM | outcome [8] | activity change, negative = cytotoxicity [19] 4.21% | activity change, negative = cytotoxicity [14] -5.77% | Potency [15] | Potency [16] | Potency [17] | activity change, negative = cytotoxicity [18] -0.723%

Nc1ncnc2c1ncn2[C@H]1CC[C@@H](CO)O1
inactive: Potency [9] > 92 µM | Potency [10] > 92 µM | Potency [11] > 92 µM | Potency [12] > 92 µM | Potency [13] > 92 µM | outcome [8] | activity change, negative = cytotoxicity [19] 6.32% | activity change, negative = cytotoxicity [14] 7.1% | Potency [15] | Potency [16] | Potency [17] | activity change, negative = cytotoxicity [18] 2.7%

CC[C@H]1OC(=O)[C@H](C)[C@@H](O[C@H]2C[C@@](C)(OC)[C@@H](O)[C@H](C)O2)[C@H](C)[C@@H](O[C@@H]2O[C@H](C)C[C@H](N(C)C)[C@H]2O)[C@](C)(O)C[C@@H](C)CN(C)[C@H](C)[C@@H](O)[C@]1(C)O
inactive: Potency [9] > 92 µM | Potency [10] > 92 µM | Potency [11] > 92 µM | Potency [12] > 92 µM | outcome [8] | activity change, negative = cytotoxicity [19] -23.6% | activity change, negative = cytotoxicity [14] -19.1% | Potency [16] | activity change, negative = cytotoxicity [18] -18.1%

Cc1ccc(S(=O)(=O)O)cc1C
inactive: Potency [9] > 92 µM | Potency [10] > 92 µM | Potency [11] > 92 µM | Potency [12] > 92 µM | Potency [13] > 92 µM | outcome [8] | activity change, negative = cytotoxicity [19] -7.07% | Potency [15] | Potency [16] | Potency [17] | activity change, negative = cytotoxicity [18] -15.2%
